# From PubChem BioAssay
# Rows were chosen to be rich in hits. Some 7.2% of all compounds tested hit in one or more screens of this group.
# RE007 growth inh = less growth of the S. pombe RE007 Vpr strain; Potency, µM (series often up to 92.2 µM), inactives show top-dose activity change, negative = less growth, actives largely listed as inhibitors; actives 0.21% (n = 360,000); AID 651644; S. pombe RE007 Vpr strain, BacTiter-Glo ATP luminescence, 24 h; active = well fitted falling curve with a large enough effect; inconclusive = small, poorly fitted or top-dose-only effect; inactive = no such curve, though single readings can be large or run the other way; note: nearly all actives have a fitted effect of over 50% in size
#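 Fission yeast strain RE007, carrying one chromosomally integrated HIV-1 vpr copy, was seeded at OD 0.01 in PMG+AL medium with 23 nL pinned compound. After 24 h at 30 °C and 99% humidity, viability was read by BacTiter-Glo luminescence.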
# FMDV inh = foot and mouth disease virus antiviral activity; FMDV antiviral cell-based qHTS; Potency, µM (titrated, usually from 57.9 µM), for the others: top-dose activity change, negative = inhibition, usual class: inhibitors; actives 1.2% (n = 410,000); AID 1159524; calls by dose curve; tested in HEK293T cells; note: read-out not given here; nearly all actives have a fitted effect of over 45% in size
# Sm TGR block = blocks Schistosoma mansoni thioredoxin glutathione reductase. Q962Y6. purified TGR, DTNB reduction, TNB absorbance 405 nm. Potency, µM (series often up to 114 µM), inactives show top-dose activity change, negative = inhibition, most hits filed as inhibitors. actives 3% (n = 360,000). AID 485364; note: nearly all actives have a fitted effect of over 60% in size
#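 First, TGR (20 nM dispensed) and NADPH were mixed with compound. Second, a 15 min room-temperature incubation followed. Third, further NADPH and then DTNB were added to start the reaction. Finally, TNB absorbance was monitored kinetically.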
# LASV entry inh = inhibitors of Lassa virus binding or cell entry; Lassa virus pseudotype entry inhibition, cell reporter; Potency, µM (highest dose often 37.9 µM), for the others: at the highest dose activity change, negative = inhibition, actives largely listed as inhibitors; actives 1.2% (n = 300,000); AID 540256; calls by dose curve; tested in HEK293 cells; note: nearly all actives have a fitted effect of over 50% in size
# MARV entry inh = blocks Marburg virus binding to or entry into cells; Potency, µM (titrated, usually from 37.8 µM), inactives show top-dose activity change, negative = inhibition, usual class: inhibitors; actives 1.8% (n = 300,000); Marburg virus pseudotyped entry inhibition, cell reporter; calls by dose curve; tested in HEK293 cells
# HCV inhibitor = blocks hepatitis C virus | Huh7.5.1 HCVcc-Cre infection, luciferase reporter, 44 h | Potency, µM (doses to about 41.8 µM), inactives show top-dose activity change, negative = inhibition, actives largely listed as inhibitors | actives 3.4% (n = 340,000) | AID 651820
#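 Infectious HCVcc-Cre (~0.5 moi) was added to cells just after compound, with cells seeded 4 h earlier at 1,000 per well. Luciferase activity after 44 h culture reported infection; substrate was incubated 15 min at room temperature before reading.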
# * = called active by the depositor; ? = inconclusive; . = not tested or not shown; ! = repeats disagree; [ ] = another dose, or the depositor's remark. Unless noted, calls come from the whole dose curve; as a rule, active = well fitted curve in the direction sought with a large enough effect; inconclusive = small, poorly fitted or top-dose-only effect, or another doubt; inactive = no such curve, though single readings can be large; an effect the other way counts as inactive or inconclusive. % is set by controls: 0 for no effect and ±100 for the full control effect; potency is the fitted concentration of half-maximal effect.
SMILES,RE007 growth inh,FMDV inh,Sm TGR block,LASV entry inh,MARV entry inh,HCV inhibitor
O=C(c1ccc(S(=O)(=O)Cc2ccccc2F)c([N+](=O)[O-])c1)N1CCCC1,-10%,?,10µM*,-2%,?,4%
CCCN(CCC)C(=O)c1oc2ccccc2c1NC(=O)Cc1cccc(OC)c1,-3%,-9%,-8%,.,.,11µM*
CCNC(=O)c1ccc2c(c1)S(=O)(=O)c1ccccc1C2=O,10%,5%,0%,2%,7%,-13%
COc1cc(CNc2ccc3[nH]c(=O)[nH]c3c2)cc(Cl)c1OCc1ccccc1F,.,?,-9%,-6%[46.1 µM],?,.
O=C(NCC1Cc2cc(F)cc(-c3cnccn3)c2O1)c1cccc(-c2ccccc2F)c1 (stereo unspecified),.,0%,.,.,.,.
CC(=O)c1ccc(NC(=O)c2cc(-c3ccc(C)s3)nc3ccccc23)cc1,.,-12%,0%,27%[46.1 µM],?,.
COC(=O)c1ccc(C)c(NC(=O)c2c(-c3ccccc3)noc2C)c1,0%,.,7%,-8%,-22%,9%
COc1ccc(C(=O)Nn2c(SCC(=O)NCc3ccco3)nc3ccccc3c2=O)cc1,0%,14µM*,?,1µM*,0.4µM*,-15%
Cc1cc(C)c(C#N)c(SCc2nnc(-c3ccccc3)o2)n1,.,?,-2%,1.2µM*,1.2µM*,?
CCOc1ccc(/C=C2\NC(=S)NC2=O)cc1,8%,12%,-14%,.,.,7%
N#C/C(=C\c1ccc([N+](=O)[O-])o1)c1nc2ccccc2[nH]1,3%,25µM*,-31%,.,-1%,?
COc1ccc(CNC(=O)c2ccc3c(c2)N(C)C(=O)C2CCCCN32)cc1OC (stereo unspecified),.,-13%,1%,-1%[46.1 µM],.,.
CC1(C)CCCC2(C)C3C(O)CC2(C)C(O)C31 (stereo unspecified),.,-18%,.,.,.,.
COc1ccc(OCc2nc3ccccc3[nH]2)cc1,-3%,.,-19%,?,?,?
Cc1onc(-c2c(Cl)cccc2Cl)c1C(=O)c1c[nH]c(C(=O)NCC2CCCO2)c1 (stereo unspecified),-3%,?,1%,8.9µM*,?,11µM*
CC(NC(=O)c1ccc([N+](=O)[O-])o1)C1CC2CCC1C2 (stereo unspecified),10%,-14%,.,?,-1%[46.1 µM],11µM*
O=S(=O)(c1ccc(Br)cc1)c1nnn2c1nc(Nc1cccc(C(F)(F)F)c1)c1sccc12,.,-12%,-9%,-18%[46.1 µM],.,.
O=C1CN(c2nc(-c3cccs3)nc3sc4c(c23)CCCC4)CCN1,-13%,44%,-36%,?,?,5.6µM*
COC(=O)c1[nH]c2cc(OC)ccc2c1NC(=O)c1ccc2c(c1)OCO2,13%,5%,12%,-3%,-16%,2.5µM*
CC(C)Oc1ccc(CCC(=O)N/N=C/c2ccncc2)cc1,1%,3%,6%,1µM*,1%[46.1 µM],-17%
Cc1ccc(NC(=O)CSc2nc3ccccc3c3nc4ccccc4n23)cc1,-16%,-7%,4%,?,6.5µM*,?
O=C(c1ccco1)N1CCN(c2ncnc3c2nnn3Cc2ccccc2Cl)CC1,?,?,-14%,-13%,-25%,?
CCN1/C(=C/c2ccc3cc(C)ccc3[n+]2CC)Sc2ccc3sccc3c21,-6%,35µM*,.,.,.,3.5µM*
COc1ccccc1C1CN(Cc2c(C)nc3sccn23)Cc2ccccc2O1 (stereo unspecified),.,7%,.,.,.,.
O=S(=O)(c1ccc(Br)cc1)c1cnc2ccccc2n1,-4%,?,14µM*,?,?,?
SMILES,RE007 growth inh,FMDV inh,Sm TGR block,LASV entry inh,MARV entry inh,HCV inhibitor
COc1ccc(C(=O)/C=C/C(=O)N(Cc2ccccc2OC)C(C(=O)NC2CCCCC2)c2ccncc2)c(O)c1 (stereo unspecified),-8%,13%,-12%,?,?,?
Cc1ccc(NC(=O)c2cc(-c3ccc4c(c3)OCO4)on2)cc1,2%,9%,1%,?,1%,-6%
CCn1c(-c2cccnc2)nc2cc(NC(=O)COC)cc(C(=O)N3CCOc4ccccc4C3)c21,.,2%,.,.,.,.
COc1ccccc1CCNC(=O)c1cc(-c2ccccn2)nc2ccc(Br)cc12,.,.,8%,.,.,.
Cc1c(C(=O)NCc2cccnc2)sc2nc(-c3ccc(F)cc3)cn12,3%,-7%,4%,.,.,11µM*
CCOc1ccc(-c2n[nH]c3c2C(c2cccs2)N(c2ccc(Br)cc2)C3=O)cc1 (stereo unspecified),.,?,-7%,?,?,.
COc1ccc(-c2nc(CSCC(=O)N3CCN(c4ccccc4)CC3)c(C)o2)cc1,.,35µM*,2%,-7%[46.1 µM],0%[46.1 µM],.
COc1ccc(CCn2c(NN=C(C)C)nc3c2c(=O)[nH]c(=O)n3C)cc1,7%,?,0%,.,.,1%
CC(=O)N1CCSc2ccc(S(=O)(=O)NCCc3ccc(C)cc3)cc21,17%,26%,-20%,7.9µM*,?,?
CSc1ccc(NC(=O)N2CC=C(n3c(=O)[nH]c4ccccc43)CC2)cc1,2%,?,0%,?,?,10µM*
COc1ccc2c(c1)nc(SCC(=O)c1ccc(Br)s1)n2C,-27%,.,32µM*,-23%,-21%,?
CCS(=O)(=O)c1nc(S(=O)(=O)c2ccc(C)cc2)c(NCc2ccccn2)s1,-3%,14%,1%,-7%[46.1 µM],-11%[46.1 µM],2%
CN(C)S(=O)(=O)c1cccc(NC(=S)NCc2ccco2)c1,18%,20%,35µM*,-3%[46.1 µM],-2%[46.1 µM],-16%
CCOC(=O)OC[C@H]1O[C@H](c2cc(C)cc(C)c2)C=C[C@H]1OC(=O)OCC,.,.,.,.,2%[14.2 µM],.
CCN1C(=O)[C@H]2[C@H]3[C@H](O)[C@H](O)C/C(=N\OC[C@H]4O[C@H](c5ccccc5)C=C[C@@H]4Oc4ccc(OC)cc4)[C@@H]3CC[C@H]2C1=O,.,.,.,.,-28%[14.2 µM],.
Cc1ccc(C)c(NC(=O)c2cc(-c3ccccc3)nn2-c2ccccc2)c1,-15%,?,11%,?,11µM*,11µM*
Cc1cccc(-n2c(/C=C/c3ccccc3O)nc3ccccc3c2=O)c1,.,?,9%,?,.,.
Cc1ccc(-c2noc(CN(C3CCCCC3)S(=O)(=O)c3ccc(C)cc3)n2)cc1,.,7%,1%,-15%[46.1 µM],-25%[46.1 µM],.
COc1ccc(CCN2C(=O)c3[nH]nc(-c4ccccc4O)c3C2c2ccccc2)cc1 (stereo unspecified),.,?,3%,?,-29%[46.1 µM],.
C/C(=N\Nc1ccc(Cl)c(C(=O)O)c1)c1ccc2c(c1)OCO2,-14%,77%,?,-3%,26%,11%
COc1ccc(-c2nc(C)c(CCNC(=O)c3ccc(F)c(F)c3)s2)cc1,.,24%,-2%,4%[46.1 µM],.,.
Cc1cc(C)n2nc3nc(N4CCCCC4)nc(-c4ccco4)c3c2n1,9%,0%,1.4µM*,4%,-4%,?
COc1ccc2nc(N=NC3=C(O)CC(C)(C)CC3=O)sc2c1,-28%,12%,-4%,15µM*,13µM*,?
